Source: PubChem (several laboratories)
SUMO Mot1 rescue: blocks SUMOylation pathway, rescuing yeast Mot1-301 growth; S. cerevisiae Mot1-301 growth rescue, ATP luminescence, 38.5C; percent above DMSO median, 100 means doubled; growth rescue, % at 18.8 µM; 320,000 compounds, 1% hits;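 active = every valid replicate shows activation above 250% relative to neutral control wells; inactive = the rest, any valid replicate at or below 250%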;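 also: OY570 slx delta 5 strain wells were the positive control but not used for scaling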
Bfl-1 A1 inh: inhibitors of the anti-apoptotic protein A1, read as caspase activation. MEF A1-2A-BIM cells, Caspase-Glo 3/7 luminescence, 3 h; percent of clofoctol response, vehicle zero. caspase activation, % (no concentration beside the values). 330,000 compounds, 0.066% hits;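 active = over half of replicate activation scores above 10%, or exactly half above 10 with the replicate mean above 10; inconclusive = replicate mean below 10 yet half the replicates above 10; inactive = over half of replicates below 10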
AHR activator: activates the human aryl hydrocarbon receptor. P35869. AHR-responsive luciferase reporter cells, luminescence. activation, % at 5 µM. 320,000 compounds, 2.5% hits. AID 2796; in the data active = activation above about 47%;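 also: 0% = vehicle wells and 100% = reference agonist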
ALR H2O2 inh: inhibitors of human sulfhydryl oxidase ALR; purified ALR, DTT oxidation, H2O2 HRP-luminol luminescence; inhibition, % (test concentration not listed); 290,000 compounds, 3.8% hits;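 active = mean replicate inhibition above about 79%, with every replicate also reaching it, limit read from the data; inconclusive = only one of the two criteria met; inactive = mean below limit and not every replicate reaching it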
Target sequence (P55789 whole entry, looked up): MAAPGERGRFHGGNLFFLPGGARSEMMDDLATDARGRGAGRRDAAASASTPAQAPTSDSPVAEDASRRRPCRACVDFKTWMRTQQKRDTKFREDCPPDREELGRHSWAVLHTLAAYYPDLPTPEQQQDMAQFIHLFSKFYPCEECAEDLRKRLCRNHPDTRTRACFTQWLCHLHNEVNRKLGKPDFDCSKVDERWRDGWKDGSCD
Efflux pump mplx: blocks antifungal efflux pumps in multiplex yeast assay. inhibition, % at 10 µM. S. cerevisiae Candida pump triplex, Nile Red efflux. 330,000 compounds, 0.44% hits. AID 485275;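 active = plate passing quality check with inhibition over a set limit, or well fluorescence over plate mean plus 4 SD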;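 also: Nile Red retained in pooled yeast measured as flow cytometry median fluorescence; 0% = buffer negative control and 100% = Enniatin B positive control; higher means more Nile Red kept so more efflux inhibition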
VLA-4 inh: inhibition in a human VLA-4 binding assay | inhibition, % (about 7 µM as worked out from the volumes in the protocol) | VLA-4 expressing cells, ligand binding flow cytometry | P13612 | AID 2557 | 330,000 compounds, 0.2% hits; in the data active = inhibition above about 50%
AHR act cf: confirmation of human aryl hydrocarbon receptor activators; shares compounds with AHR activator; human cells, AHR-responsive luciferase reporter, luminescence; activation, % at 9 µM; 2,300 compounds, 87% hits; AID 2845; in the data active = activation above about 49%;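 also: HepG2 hepatoma cells carrying a DRE-driven firefly luciferase reporter; 0% = vehicle wells and 100% = reference agonist wells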
PXR act counter: activates human PXR in AHR activator counter-screen | shares compounds with AHR activator | 2,300 compounds, 88% hits | AID 434939 | activation, % at 11.6 µM | cell-based PXR reporter, luciferase luminescence; in the data active = activation above about 11%;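 also: human hepatoma DPX-2 cells expressing full-length human PXR; 0% = DMSO and 100% = reference agonist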
Numbers without * were called inactive; i = inactive; ? = inconclusive; . = not tested or not shown. In the library only some 7.2% were active in any assay of this set; here they are far more common.

SMILES	SUMO Mot1 rescue	Bfl-1 A1 inh	AHR activator	ALR H2O2 inh	Efflux pump mplx	VLA-4 inh	AHR act cf	PXR act counter
Cc1ccccc1-c1noc(-c2ccc(Cl)cc2)n1	2	-6	33	-4	0	-4	.	.
CCOCCN1CCN(C2c3ccccc3CSc3ccccc32)CC1 (centres undefined)	-12	0	-2	-5	0	1	.	.
Cn1cccc1C(=O)C(=O)Nc1cccc(Cl)c1Cl	516	-7	92*	-5	0	2	104*	10*
Cc1ccc(NNC(=O)c2cc(C)on2)c(C)c1	4	1	-1	?	0	1	.	.
CCCCCCC(=O)Nc1nc(C)c(-c2csc(Nc3cc(Cl)ccc3C)n2)s1	-3	-1	79*	-6	0	17	81*	17*
COC(=O)c1cc(OC)nc(OC)c1	4	0	0	.	0	14	.	.
Cc1cccc(NC(=S)N/N=C/c2c[nH]c3ccccc23)c1	57	-1	135*	.	0	5	87*	19*
O=C(Nc1ccccc1)C(=O)c1c[nH]c2ccccc12	2	0	102*	-9	0	-12	129*	28*
O=C(NN1C(=O)/C(=C\c2ccc(O)c([N+](=O)[O-])c2)SC1=S)c1ccccc1Cl	-17	-2	1	13	0	4	.	.
CCOC(=O)c1ccccc1NC(=O)C1CC(=O)N(C(C)(C)C)C1 (centres undefined)	11	1	1	-2	0	12	.	.
Cc1ccc(/C=N/n2cc(-c3ccccc3)[nH]c2=S)s1	-12	0	96*	?	0	5	84*	.
Clc1ccc(/C(Cc2nc3ccccc3[nH]2)=N\Nc2ccccc2)cc1	-16	-1	91*	-7	0	0	40	49*
CCOC(=O)c1c(NCc2ccc3c(c2)OCO3)c2ccccc2[nH]c1=O	156	-1	109*	-1	0	5	74*	156*
CN(C)c1cc[n+](CC(=O)N2CCCc3ccccc32)cc1	11	-1	0	-4	0	0	.	.
Cc1ccc(-n2ncc3c2CC(C)(C)CC3NC(=O)CCN2CCCO2)cc1 (centres undefined)	78	0	-3	-4	0	13	.	.
Cc1cc(N2CCCCC2)nc(-c2ccc(Br)cc2)n1	.	1	80*	-2	0	6	109*	3
CCCN(C(=O)CSCC(=O)Nc1ccc(OC)cc1)c1c(N)n(Cc2ccccc2)c(=O)[nH]c1=O	-8	-1	-1	-3	0	-18	.	.
c1ccc(-c2nnc3sc(-c4csc5c4CCCC5)nn23)cc1	2	-1	97*	1	0	0	136*	38*
Cc1csc(-c2coc3cc(O)cc(C)c3c2=O)n1	120	-8	95*	0	0	5	126*	21*
Fc1cccc(/C=N/Nc2ccccn2)c1	5	-7	11	49	0	1	.	.
O=c1oc2ccccc2c(N2CCCC2)c1[N+](=O)[O-]	5	1	2	-3	0	16	.	.
COc1cc(C(CC(=O)Nc2ncccc2C)N2Cc3ccccc3C2=O)cc(OC)c1OC (centres undefined)	-17	1	4	-2	0	-9	.	.
COc1ccc(Nc2ccnc(Nc3ccc(OC)cc3)n2)cc1	-5	0	83*	98*	0	5	62*	37*
Cn1c(-c2ccsc2)c(-c2cccs2)c2cc(-c3cccc4[nH]ccc34)ccc21	20	0	112*	2	0	31	101*	79*
CCn1c(=O)c(C(=O)NNC(=O)c2ccccc2Cl)c(O)c2ccccc21	-7	1	0	.	0	5	.	.
SMILES	SUMO Mot1 rescue	Bfl-1 A1 inh	AHR activator	ALR H2O2 inh	Efflux pump mplx	VLA-4 inh	AHR act cf	PXR act counter
Cc1cc2nn(-c3ccc(F)cc3)nc2cc1N	-1	-7	109*	-22	0	12	123*	25*
O=C(CCC(=O)NNc1nc2ccccc2c2nc(-c3ccccc3)nn12)NCCCN1CCOCC1	20	0	84*	38	0	-6	91*	16*
O=C(Nc1cc(S(=O)(=O)N2CCOCC2)ccc1N1CCOCC1)c1ccccc1Cl	13	1	-1	-3	0	2	.	.
CCN(CC)C(=O)c1sc(NC(=O)c2c(OC)cccc2OC)c(C#N)c1C	-18	-1	132*	-11	0	-1	92*	173*
COc1cccc(-c2nc(-c3ccc(Br)o3)no2)c1	21	-6	86*	-7	0	5	136*	28*
Cc1ccc(NC(=S)c2nc3ccccc3[nH]2)c(C)c1	11	-3	94*	-5	0	9	84*	.
N/N=C1\CCCc2c1[nH]c1ccc([N+](=O)[O-])cc21	-5	-1	2	.	0	12	.	.
COc1ccc2[nH]c3c(=O)n(CCc4ccccc4)cnc3c2c1	10	-2	7	.	0	-7	.	.
COC(=O)c1ccc(N=C2SCC(=O)N2C)cc1	-7	1	0	3	0	-1	.	.
CCOC(=O)C1=CN(Cc2ccc(OC)cc2)C=C(C(=O)OCC)C1c1cccs1	-6	0	0	-7	0	-15	.	.
CCOc1ccc(NC(=S)N2CCN(CCN3C(=O)c4cccc5cccc(c45)C3=O)CC2)cc1	18	0	89*	-2	0	35	108*	55*
COc1ccc(NC(=S)N2CCN(c3ccccn3)CC2)cc1OC	3	0	0	-18	0	2	.	.
COc1c2ccoc2c(OC[C@@H](O)C(C)(C)OC)c2oc(=O)ccc12	-15	1	102*	-5	0	-6	69*	80*
COc1ccccc1C(=O)Nc1ccc(N2CCCCC2)cc1	13	-1	88*	83*	0	-1	99*	.
CC(C)CC(=O)N1CCN(Cc2ccccc2Cl)CC1	-8	0	-5	-10	1	-7	.	.
CN1CCN(/N=C/c2nc(-c3ccccc3)n3ccccc23)CC1	2	0	102*	.	0	4	65*	16*
Cn1c(SCC(=O)N/N=C/C=C\c2ccccc2[N+](=O)[O-])nc2ccccc21	28	0	108*	-11	0	2	55*	81*
